Assay outcomes: PubChem, University of Kansas High Throughput Screening Laboratory
Only a selection was taken, and hits are over-represented in it overall.
mHTT CaM bind = inhibitors of human mutant huntingtin-calmodulin interaction; AlphaScreen His-mHTT/GST-CaM binding, luminescence; inhibition, % at 15 µM; 3.6% of 190,000 active; AID 1671202
Target sequence (P42858 whole entry, looked up, change not shown): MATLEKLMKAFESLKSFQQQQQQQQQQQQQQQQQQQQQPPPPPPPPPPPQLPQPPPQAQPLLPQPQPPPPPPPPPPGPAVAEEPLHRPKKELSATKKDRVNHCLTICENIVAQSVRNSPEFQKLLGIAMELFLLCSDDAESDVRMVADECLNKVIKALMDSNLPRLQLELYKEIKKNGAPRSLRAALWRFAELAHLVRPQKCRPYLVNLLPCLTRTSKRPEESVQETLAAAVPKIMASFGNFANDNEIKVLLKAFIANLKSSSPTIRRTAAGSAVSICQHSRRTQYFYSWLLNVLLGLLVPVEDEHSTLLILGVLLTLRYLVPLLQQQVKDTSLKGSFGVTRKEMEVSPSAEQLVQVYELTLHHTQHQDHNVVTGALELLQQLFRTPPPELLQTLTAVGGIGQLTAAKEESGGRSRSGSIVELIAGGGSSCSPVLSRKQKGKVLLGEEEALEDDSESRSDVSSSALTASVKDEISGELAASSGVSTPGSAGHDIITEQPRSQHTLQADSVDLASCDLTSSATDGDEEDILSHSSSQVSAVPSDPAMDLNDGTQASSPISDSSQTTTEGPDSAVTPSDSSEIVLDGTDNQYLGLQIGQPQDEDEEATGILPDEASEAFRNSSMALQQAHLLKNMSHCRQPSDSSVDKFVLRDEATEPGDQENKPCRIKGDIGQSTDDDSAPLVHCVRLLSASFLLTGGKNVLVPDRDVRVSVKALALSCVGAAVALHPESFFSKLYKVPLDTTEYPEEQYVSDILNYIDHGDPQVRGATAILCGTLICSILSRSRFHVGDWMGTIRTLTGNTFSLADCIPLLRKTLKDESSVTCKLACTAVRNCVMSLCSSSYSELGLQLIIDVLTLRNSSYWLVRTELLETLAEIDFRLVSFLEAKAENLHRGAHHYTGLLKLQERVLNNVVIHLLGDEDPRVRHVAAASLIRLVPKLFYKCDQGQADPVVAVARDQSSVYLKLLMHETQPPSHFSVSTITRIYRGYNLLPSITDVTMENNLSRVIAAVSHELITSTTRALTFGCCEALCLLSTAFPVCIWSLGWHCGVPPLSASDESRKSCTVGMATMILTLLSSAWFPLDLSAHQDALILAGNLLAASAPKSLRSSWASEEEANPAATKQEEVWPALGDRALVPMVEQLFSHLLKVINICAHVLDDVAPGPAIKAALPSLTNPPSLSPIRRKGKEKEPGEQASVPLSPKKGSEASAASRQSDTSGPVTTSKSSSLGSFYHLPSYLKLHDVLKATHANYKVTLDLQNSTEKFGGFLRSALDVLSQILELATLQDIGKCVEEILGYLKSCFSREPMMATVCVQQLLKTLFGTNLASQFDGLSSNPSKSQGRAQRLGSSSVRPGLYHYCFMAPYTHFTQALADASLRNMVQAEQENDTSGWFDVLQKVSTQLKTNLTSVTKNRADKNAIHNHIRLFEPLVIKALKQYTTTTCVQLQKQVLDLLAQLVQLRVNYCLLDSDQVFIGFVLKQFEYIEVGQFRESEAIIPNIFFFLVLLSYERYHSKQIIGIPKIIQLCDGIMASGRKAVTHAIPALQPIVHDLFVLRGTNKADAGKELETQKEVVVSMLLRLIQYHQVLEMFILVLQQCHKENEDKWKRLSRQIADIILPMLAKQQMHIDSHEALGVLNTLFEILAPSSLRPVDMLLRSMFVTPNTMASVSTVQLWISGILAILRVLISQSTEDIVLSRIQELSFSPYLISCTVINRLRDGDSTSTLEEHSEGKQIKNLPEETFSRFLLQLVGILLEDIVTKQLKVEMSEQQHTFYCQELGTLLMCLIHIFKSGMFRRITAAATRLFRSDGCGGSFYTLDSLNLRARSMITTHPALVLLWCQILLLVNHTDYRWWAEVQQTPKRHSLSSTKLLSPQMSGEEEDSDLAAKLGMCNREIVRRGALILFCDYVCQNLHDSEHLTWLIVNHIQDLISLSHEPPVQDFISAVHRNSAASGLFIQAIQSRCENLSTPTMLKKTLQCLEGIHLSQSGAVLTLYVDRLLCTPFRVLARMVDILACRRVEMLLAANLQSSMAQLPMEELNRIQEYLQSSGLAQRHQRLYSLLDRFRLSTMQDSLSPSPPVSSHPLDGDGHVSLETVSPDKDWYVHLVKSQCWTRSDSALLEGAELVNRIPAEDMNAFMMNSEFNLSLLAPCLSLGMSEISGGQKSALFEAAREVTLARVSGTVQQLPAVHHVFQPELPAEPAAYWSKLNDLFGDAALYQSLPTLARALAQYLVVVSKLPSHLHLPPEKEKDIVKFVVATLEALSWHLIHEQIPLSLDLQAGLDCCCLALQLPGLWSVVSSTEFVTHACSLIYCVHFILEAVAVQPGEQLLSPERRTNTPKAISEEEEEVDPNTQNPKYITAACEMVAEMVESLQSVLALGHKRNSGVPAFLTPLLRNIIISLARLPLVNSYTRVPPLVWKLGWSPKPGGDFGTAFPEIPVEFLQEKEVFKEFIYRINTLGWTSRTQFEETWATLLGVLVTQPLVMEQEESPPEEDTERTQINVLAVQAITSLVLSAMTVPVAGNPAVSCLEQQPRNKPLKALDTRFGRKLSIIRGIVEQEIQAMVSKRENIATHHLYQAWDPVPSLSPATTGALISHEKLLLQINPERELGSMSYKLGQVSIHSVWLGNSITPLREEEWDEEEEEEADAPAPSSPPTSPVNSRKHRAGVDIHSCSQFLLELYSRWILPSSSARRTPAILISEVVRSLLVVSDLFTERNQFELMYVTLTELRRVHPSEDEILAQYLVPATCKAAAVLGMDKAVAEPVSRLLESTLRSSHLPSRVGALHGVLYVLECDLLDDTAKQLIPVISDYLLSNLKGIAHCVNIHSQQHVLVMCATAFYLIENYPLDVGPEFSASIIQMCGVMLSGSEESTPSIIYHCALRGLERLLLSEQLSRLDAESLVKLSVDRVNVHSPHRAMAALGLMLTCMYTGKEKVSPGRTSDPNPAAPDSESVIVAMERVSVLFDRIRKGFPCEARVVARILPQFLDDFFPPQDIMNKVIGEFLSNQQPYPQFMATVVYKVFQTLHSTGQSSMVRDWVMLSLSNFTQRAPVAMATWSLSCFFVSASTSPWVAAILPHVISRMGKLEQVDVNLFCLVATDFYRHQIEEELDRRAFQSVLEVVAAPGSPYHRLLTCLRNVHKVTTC
Pf apPOL inh = Pf-apPOL DNA polymerase inhibition. Recombinant Pf-apPOL, molecular beacon fluorescence, 1.5 h. inhibition, % at 10 µM. 0.25% of 210,000 active. AID 1794808
Of the large screens only hits and unclear results are named; the others gave an inactive call. Rule as the data show it: active = inhibition above about 50%; inactive = the rest.

CC(C)C(=O)NC(c1ccccc1Cl)c1ccc2cccnc2c1O (stereo unspecified)	mHTT CaM bind 100
O=C(CN1CCc2ccccc2C1C(=O)N1CCCCC1)Nc1ccc(F)cc1Cl (stereo unspecified)	mHTT CaM bind 68
OCCOC1CCCc2oc(-c3ccccc3)c(C#CC3(O)CCCCC3)c21 (stereo unspecified)	none
CCCCOc1ccc(O)c(C(C)=O)c1	none
O=C(c1ccccc1)N1CCC(CCNS(=O)(=O)c2cccc(Cl)c2)CC1	mHTT CaM bind 50
Cc1ccc(C)c(N2CCN(C(=O)c3cccc(-c4nccnc4N(C)C)c3)CC2)c1	none
CCC[C@H]1[C@@H](OC(=O)NCc2ccc(C(F)(F)F)cc2)CC[C@@]23CCCN2C(=O)CCC[C@@H]13	mHTT CaM bind 78
Cc1ccc(C(=O)C=CNc2ccc(C(=O)O)cc2)cc1	none
COc1ccc(C2N=C(c3ccc4c(c3)OCO4)CC(c3ccccc3O)N2)cc1 (stereo unspecified)	none
CCC(=O)Nc1cc(C(=O)NCc2cc(F)cc(F)c2)c2ccc(C)nc2c1	mHTT CaM bind 54
Cc1cnc2c(ccc3c(C)c(C)cnc32)c1C	mHTT CaM bind 100.2 (no result: Pf apPOL inh)
O=C(Nc1ccc2c(c1)OCO2)C1CC(=O)N(CCc2c[nH]c3ccc(Cl)cc23)C1 (stereo unspecified)	mHTT CaM bind 82.0
COc1ccc(OC)c(NC(=O)c2c(NCc3cccc(F)c3)sc3c2CCC3)c1	mHTT CaM bind 73
O=C(c1ccc(Cl)c(Cl)c1)N1CCC(=O)N([C@H](COCc2cccc(C(F)(F)F)c2)Cc2ccccc2)CC1	mHTT CaM bind 100
CCOc1cc(/C=C2\C(=O)ON=C2C)ccc1OCc1ccccc1	none
Cc1cc(Cl)ccc1OCC(=O)N1CCn2c(C)nnc2C1	none
O=C1ON=C(CSc2ccccc2)C1=Cc1ccccc1	Pf apPOL inh 61 (no result: mHTT CaM bind)
CC(C)Oc1ccc(C(=O)Nc2c3c(nn2C(C)(C)C)CSC3)cc1	Pf apPOL inh 83
Cc1nn(-c2ccccc2)c2c1C(=O)C(Br)C(C)(C)C2Br (stereo unspecified)	none
C1CCN(C2CCN(C3CC4CCC3C4)CC2)CC1 (stereo unspecified)	none
O=C(CSc1nc2ccccc2o1)NCCSCc1ccco1	Pf apPOL inh 63 (no result: mHTT CaM bind)
COc1cc(C(=O)N2CCN(Cc3cccc([N+](=O)[O-])c3)CC2)cc(OC)c1OC	none
Cc1ccc(C2=NC3(CCN(C)CC3)NC(c3ccccc3O)C2)cc1 (stereo unspecified)	none
Nc1cccc(C(=O)Nc2cccc(Cl)c2)c1	none
COc1cc(/C=C2\C(=O)N(c3ccc(C(=O)O)cc3)N=C2C(F)(F)F)ccc1OCC(C)C	mHTT CaM bind 74
O=C(CNC(=O)c1ccc(=O)[nH]c1)NCc1cccs1	none
COc1cccc(NC(=O)N2CCC3(CC2)Nc2cc(F)ccc2-n2cccc23)c1	none
CC1=C(C(=O)Nc2ccc(C)cc2C)C(c2ccccc2F)n2nnnc2N1 (stereo unspecified)	none
Cc1cccc(N(CC(=O)Nc2ccc3c(c2)OCO3)S(C)(=O)=O)c1C	none
COc1ccc(CC(=O)N2CCN(c3cccc(Cl)c3)CC2)cc1	none
O=C(c1ccccc1)N1CCCC(c2ccnc(-c3ccc(F)cc3)n2)C1 (stereo unspecified)	none
CCN(Cc1ccccc1)Cc1ccc(OC)cc1	none
Cc1ccc2[nH]cc(CCN3CC(C(=O)Nc4ccc(F)cc4)CC3=O)c2c1 (stereo unspecified)	none
CCCNC(=O)c1ccc2ncc3c(=O)n(-c4ccc(Cl)cc4)[nH]c3c2c1	mHTT CaM bind 58
Cc1cc(NC(=O)C(=O)NCCO)c2ccccc2n1	none
C[C@@H](c1ccccc1)N1C[C@H](COCc2ccccc2)Oc2cc(N3CC[C@@H](O)C3)ccc2S1(=O)=O	mHTT CaM bind 52.5
CCCCNC(=O)c1c[nH]c2ccc(S(=O)(=O)N(C)c3ccc(C)c(C)c3)cc2c1=O	none
Cc1ccc2[nH]cc(CCN3CC(C(=O)Nc4ccc5c(c4)OCO5)CC3=O)c2c1 (stereo unspecified)	none
COc1ccccc1-c1noc(C2CCCN2C(=O)Nc2ccc(C)c(C)c2)n1 (stereo unspecified)	none
CCCNC(=O)c1cc2c(n1C)CCN(Cc1cccc(C)c1)C2	none
N#CC1=C(N)Oc2n[nH]c(-c3cccc([N+](=O)[O-])c3)c2C1c1ccc(O)cc1 (stereo unspecified)	none
